PubChem BioAssay (NCI)
The panel holds about 79,000 compounds, 15% with a hit somewhere; the sample as a whole holds those more often. The source made the active and inactive calls. No stated cut-off is given here; in the data, active means growth inhibition above about 70%; inactive means the rest.

Experiments:
[1] = NCI Yeast Anticancer Drug Screen. Data for the wt1 strain (AID 149);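 further: 0% = growth of vehicle-treated wt1 cultures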; conditions: S. cerevisiae wt1 strain (SPY 50644) growth inhibition, stronger effect = higher value
Summary of the method: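 Compounds are added to wt1 yeast cultures. Growth is then measured. Inhibition is expressed relative to vehicle-treated controls.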

[2] = NCI Yeast Anticancer Drug Screen. Data for the rad50EPP+ strain (AID 151);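 further: 0% = growth of vehicle-treated control cultures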; conditions: S. cerevisiae rad50 mutant strain, stronger effect = higher value
Summary of the method: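 Growth inhibition read against vehicle controls in rad50EPP+ yeast, a strain altered in DNA damage repair, after compound exposure.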

[3] = NCI Yeast Anticancer Drug Screen. Data for the mgt1 strain (AID 153); conditions: S. cerevisiae mgt1 mutant growth inhibition, stronger effect = higher value
Summary of the method: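 mgt1 yeast grown with test compound; read-out is growth inhibition versus vehicle-treated cultures.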

[4] = NCI Yeast Anticancer Drug Screen. Data for the rad50 strain (AID 155);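 further: 0% = growth of vehicle-only cultures of the same strain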; conditions: S. cerevisiae rad50 strain growth inhibition, stronger effect = higher value
Summary of the method: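 Inhibition values express reduced yeast growth in compound-treated cultures relative to vehicle-treated controls.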

[5] = NCI Yeast Anticancer Drug Screen. Data for the mec2-1 strain (AID 157); conditions: S. cerevisiae mec2-1 strain, stronger effect = higher value
Summary of the method: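 Yeast mec2-1 mutant treated with compound. Readout: growth inhibition vs vehicle controls.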

[6] = NCI Yeast Anticancer Drug Screen. Data for the rad14 strain (AID 159);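 further: 0% = growth of vehicle-treated control cultures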; conditions: S. cerevisiae rad14 strain growth inhibition, stronger effect = higher value
Summary of the method: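 A mutant yeast strain defective in DNA damage repair is treated with compound; inhibition of its growth is scored against untreated, vehicle-exposed cultures.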

[7] = NCI Yeast Anticancer Drug Screen. Data for the sgs1 mgt1 strain (AID 161);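 further: 0% = growth of cultures given vehicle only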; conditions: S. cerevisiae sgs1 mgt1 strain, stronger effect = higher value
Summary of the method: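 Mutant yeast exposed to compound; growth scored against vehicle-only wells.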

[8] = NCI Yeast Anticancer Drug Screen. Data for the CLN2oe strain (AID 163);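 further: 0% = growth of vehicle-only control cultures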; conditions: S. cerevisiae CLN2oe strain, stronger effect = higher value
Summary of the method: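 Read-out: yeast growth inhibition, expressed relative to vehicle-only controls. The strain bears an engineered cell-cycle alteration.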

[9] = NCI Yeast Anticancer Drug Screen. Data for the cln2 rad14 strain (AID 165);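 further: 0% = growth equal to vehicle treated cultures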; conditions: S. cerevisiae cln2 rad14 strain, stronger effect = higher value
Summary of the method: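 cln2 rad14 yeast strain; compound exposure; growth inhibition read vs vehicle controls.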

[10] = NCI Yeast Anticancer Drug Screen. Data for the bub3 strain (AID 167); conditions: S. cerevisiae bub3 mutant strain, stronger effect = higher value
Summary of the method: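 Steps: expose the mutant yeast strain to compound; grow alongside vehicle-treated cultures; measure growth; express inhibition against the vehicle cultures.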

[11] = NCI Yeast Anticancer Drug Screen. Data for the wt2 strain (AID 169);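 further: 0% = growth of vehicle-treated yeast cultures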; conditions: S. cerevisiae wt2 strain growth inhibition, stronger effect = higher value
Summary of the method: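 Read-out: growth inhibition versus vehicle-treated control cultures after compound exposure of the yeast strain.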

[12] = NCI Yeast Anticancer Drug Screen. Data for the mlh1 strain (AID 171);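 further: 0% = growth of vehicle-treated control cultures of the same strain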; conditions: S. cerevisiae mlh1 strain growth inhibition, stronger effect = higher value
Summary of the method: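 Read-out: growth inhibition versus vehicle controls. Strain: engineered yeast with a defined DNA repair or cell cycle defect, compound-treated.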

[13] = NCI Yeast Anticancer Drug Screen. Data for the mlh1 rad18 strain (AID 175); conditions: S. cerevisiae mlh1 rad18 strain growth inhibition, stronger effect = higher value
Summary of the method: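 Yeast w/ defined DNA-repair lesions; compound exposure; growth vs vehicle controls → % inhibition.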

[14] = NCI Yeast Anticancer Drug Screen. Data for the rad18 strain (AID 177); conditions: S. cerevisiae rad18 mutant growth inhibition, stronger effect = higher value
Summary of the method: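 Readout: growth inhibition vs vehicle controls. Cells: genetically altered yeast strain, DNA repair defect.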

[15] = at 5.0 µM (retest, dose inferred, filed as 0.5)
[16] = at 50.0 µM (retest, dose inferred, filed as 5.0)

Measured: growth inhibition

CC(C)(C(=O)NN)c1ccccc1
inactive: [1]; at 1.2 µM 2% | [1]; at 3.7 µM 9% | [1]; at 11.0 µM 34% | [1]; at 33.0 µM 52% | [2]; at 1.2 µM 4% | [2]; at 3.7 µM 25% | [2]; at 11.0 µM 52% | [2]; at 33.0 µM 68% | [3]; at 1.2 µM 4% | [3]; at 3.7 µM 10% | [3]; at 11.0 µM 22% | [3]; at 33.0 µM 54% | [4]; at 1.2 µM 3% | [4]; at 3.7 µM 5% | [4]; [15] 14% | [4]; at 11.0 µM 22% | [4]; at 33.0 µM 40% | [4]; at 50.0 µM 52.9% | [5]; at 1.2 µM 0% | [5]; at 3.7 µM 1% | [5]; [15] 11% | [5]; at 11.0 µM 24% | [5]; at 33.0 µM 53% | [5]; at 50.0 µM 9.5% | [6]; at 1.2 µM -1% | [6]; at 3.7 µM -4% | [6]; at 11.0 µM 3% | [6]; at 33.0 µM 21% | [6]; at 100.0 µM 58% | [7]; [15] 14% | [7]; at 50.0 µM 14.9% | [8]; at 1.2 µM -7% | [8]; at 3.7 µM -1% | [8]; at 11.0 µM 27% | [8]; at 33.0 µM 51% | [9]; [15] 20% | [9]; at 50.0 µM 55.5% | [10]; at 1.2 µM -3% | [10]; at 3.7 µM 0% | [10]; [15] -14% | [10]; at 11.0 µM 34% | [10]; at 50.0 µM 52% | [11]; at 1.2 µM 1% | [11]; at 3.7 µM 10% | [11]; at 11.0 µM 28% | [11]; at 33.0 µM 42% | [12]; at 1.2 µM 3% | [12]; at 3.7 µM 5% | [12]; at 11.0 µM 21% | [12]; at 33.0 µM 46% | [13]; [15] 63% | [13]; at 50.0 µM 62.9% | [14]; at 1.2 µM 2% | [14]; at 3.7 µM 8% | [14]; at 11.0 µM 46%
active: [1]; at 100.0 µM 78% | [2]; at 100.0 µM 85% | [3]; at 100.0 µM 90% | [4]; [16] 99% | [4]; at 100.0 µM 82% | [5]; [16] 95% | [5]; at 100.0 µM 83% | [7]; [16] 98% | [8]; at 100.0 µM 81% | [9]; [16] 88% | [10]; at 33.0 µM 70% | [10]; [16] 97% | [10]; at 100.0 µM 94% | [11]; at 100.0 µM 83% | [12]; at 100.0 µM 91% | [13]; [16] 99% | [14]; at 33.0 µM 70% | [14]; at 100.0 µM 92%
